Assay outcomes (PubChem)
VDR inh: Inhibitors of the vitamin D receptor (VDR): qHTS | Vitamin D3 receptor (Homo sapiens), P11473 | VDR-SRC2-3 peptide fluorescence polarization, 2 h | Potency, µM, most hits filed as inhibitors | actives 0.93% (n = 400,000)
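Two reagent solutions held at 4 deg C in the dark were dispensed, compounds pinned at 23 nl, and the mixture incubated 2 h at room temperature. Read-out: fluorescence polarization of VDR–SRC2-3 peptide binding.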
CBFb RUNX1 block: qHTS Assay for Compounds Blocking the Interaction Between CBF-beta and RUNX1 for the Treatment of Acute Myeloid Leukemia; AID 1477, 2009; Potency, µM (highest dose often 59.8 µM), actives largely listed as inhibitors; AlphaScreen CBFb-His/RUNX1-biotin binding, biochemical; 230,000 tested, under 10 active
Target sequence (Q01196 whole entry, looked up): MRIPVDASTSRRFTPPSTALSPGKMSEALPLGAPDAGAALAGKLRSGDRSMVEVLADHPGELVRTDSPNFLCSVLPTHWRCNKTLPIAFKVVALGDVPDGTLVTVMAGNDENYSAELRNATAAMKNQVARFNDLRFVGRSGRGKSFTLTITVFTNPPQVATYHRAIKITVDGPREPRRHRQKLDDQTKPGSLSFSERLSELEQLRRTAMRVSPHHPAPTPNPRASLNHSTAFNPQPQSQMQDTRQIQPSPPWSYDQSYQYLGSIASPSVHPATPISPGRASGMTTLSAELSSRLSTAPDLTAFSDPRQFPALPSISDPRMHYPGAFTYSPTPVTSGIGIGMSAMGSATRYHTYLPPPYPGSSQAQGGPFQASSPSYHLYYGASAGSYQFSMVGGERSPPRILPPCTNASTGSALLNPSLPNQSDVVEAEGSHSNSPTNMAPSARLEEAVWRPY
Target sequence (Q13951 whole entry, looked up): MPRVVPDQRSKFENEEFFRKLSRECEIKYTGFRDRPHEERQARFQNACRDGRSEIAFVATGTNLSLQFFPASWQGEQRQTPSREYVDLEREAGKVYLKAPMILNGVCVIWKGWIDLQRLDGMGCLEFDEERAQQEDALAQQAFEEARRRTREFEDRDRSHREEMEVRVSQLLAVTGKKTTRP
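His-tagged CBF-beta and biotinylated RUNX1 (30 nM each) were premixed 20 min at room temperature, exposed to compound for 15 min, then given nickel-chelate and streptavidin AlphaScreen beads (50 ng each). After 90 min, AlphaScreen signal was read.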
hERG WT inh: qHTS for Inhibitors of KCHN2 3.1: Wildtype qHTS. Voltage-gated inwardly rectifying potassium channel KCNH2 (Homo sapiens), Q12809. U2OS, BacMam KCNH2, thallium flux FluxOr; active compounds read low. activity change, % at 1.84 µM. actives 0.37% (n = 340,000);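 active = maximum activity change below -70%; inconclusive = maximum activity change between -70% and -50%; inactive = maximum activity change above -50%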
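U2OS cells were transduced with wild-type KCNH2 virus (2.03 x 10^8 / mL) for 4 h at room temperature, then cultured overnight at 37 C. Thallium flux was read with FluxOr dye. Rate constants were normalized to DMSO controls.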
MBNL1-CUG inh: qHTS Assay for Inhibitors of MBNL1-poly(CUG) RNA binding | TR-FRET MBNL1-His/biotin-(CUG)12 binding, 665/545 ratio | Potency, µM (highest dose often 57.5 µM), actives largely listed as inhibitors | actives 0.036% (n = 280,000) | AID 2675, 2010; active = well fitted inhibition curve with a large enough effect in the signal ratio, with a control signal flat, not every such curve was filed as active; inconclusive = small, poorly fitted or top-dose-only effect, or effect the other way, or a change in a side signal; inactive = no such curve, though single readings can be large or run the other way; the % refers to the signal ratio
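Ratiometric TR-FRET (665 over 545 nm, excitation 340 nm) tracks disruption of MBNL1-His/biotin-(CUG)12 complex after 60 min at room temperature, with compounds at 92 nM to 58 uM final.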
KCNH2 3.1 inh: qHTS for Inhibitors of KCHN2 3.1: Mutant qHTS | U2OS KCNH2 3.1, thallium flux FluxOr; active compounds read low | activity change, % (tested at about 1.8 µM) | actives 0.95% (n = 340,000) | AID 720553, 2013;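 active = maximum activity change below -70%; inconclusive = maximum activity change from -70% to -50%; inactive = maximum activity change above -50%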;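 note: thallium influx rate constant from kinetic fluorescence after stimulation buffer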
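Virally transduced U2OS (3.1 isoform, 4 h infection in dark at RT) → overnight 37 C → FluxOr + Red40 in HBSS/HEPES, 45 min → stimulation buffer, 2 min kinetic read → rate constant vs DMSO controls.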
PLK1 PBD inh: qHTS for Inhibitors of PLK1-PDB (polo-like kinase 1 - polo-box domain): Primary Screen | Serine/threonine-protein kinase PLK1 (Homo sapiens), P53350 | Plk1 PBD binding of FITC phosphopeptide, fluorescence polarization | Potency, µM, actives largely listed as inhibitors | actives 2.8% (n = 360,000) | AID 720504, 2013; note: series mostly up to about 57 µM; nearly all actives have a fitted effect of over 65% in size
Hits are given with their value; – = inactive; ? = inconclusive; · = not tested or not shown. Hits are enriched below; roughly 3.8% of the tested compounds scored in any of these assays. Unless noted, calls come from the whole dose curve; as a rule, active = well fitted curve in the direction sought with a large enough effect; inconclusive = small, poorly fitted or top-dose-only effect, or another doubt; inactive = no such curve, though single readings can be large; an effect the other way counts as inactive or inconclusive.

SMILES	VDR inh	CBFb RUNX1 block	hERG WT inh	MBNL1-CUG inh	KCNH2 3.1 inh	PLK1 PBD inh
Nc1ccccc1N=c1ssnc1Cl	?	–	–	–	–	4.74µM
COc1ccc(/C=C2/SC(=S)N(CCCC(=O)Nc3ccccc3C(=O)O)C2=O)cc1	?	·	–	–	–	?
CCCC(NC(=O)CCl)c1ccccc1 (centres undefined)	–	–	–	–	–	–
Cc1ccc(C)c(NC(=O)C2CCN(c3cc(C)nc4c(-c5ccc(Cl)cc5)c(C)nn34)CC2)c1	–	·	·	·	·	·
CCn1c(N)c(C(=O)NCc2ccc3c(c2)OCO3)sc1=S	–	–	–	?	–	24µM
NS(=O)(=O)c1ccc(NC(=S)NCc2ccc3c(c2)OCO3)cc1	–	–	–	–	–	21.2µM
CC(C)(C)NC(=O)NC(=O)COC(=O)COc1ccc(Cl)cc1Cl	?	–	–	–	–	11.9µM
C[N+]1(CCC(=O)c2ccccc2)CCCCC1	–	–	–	–	–	12µM
Cc1cc(C)c(S(=O)(=O)/N=C2\C=CC(=O)C(Cl)=C2)c(C)c1	–	–	–	–	–	28µM
Cc1csc2nc(CSc3ccc(Cl)cc3)cn12	?	–	–	–	–	6.7µM
CCc1ccc2[nH]c(=O)c(CN(Cc3ccco3)Cc3nnnn3Cc3ccco3)cc2c1	–	·	·	·	·	·
CCc1cc2ccc(C)cc2nc1SCC(=O)N1CCN(C(=O)c2ccco2)CC1	79µM	–	–	–	–	24µM
C=CCc1ccccc1OCCn1c(C2CC(=O)N(Cc3ccc(F)cc3)C2)nc2ccccc21 (centres undefined)	–	·	·	·	·	·
COc1ccc([C@H]2CC(=O)C=C(/C=C/Cc3ccccc3)C2)cc1	79µM	·	–	·	–	–
CCC(NC(=O)CCc1ccccc1)c1ccccc1 (centres undefined)	89.1µM	–	–	–	–	–
CC(=O)Nc1ccc(C(=O)Nc2nc(-c3ccccn3)cs2)cc1	–	?	–	–	–	24µM
Cc1cccc2c1-c1sc(C(=O)NCCc3ccc(Cl)cc3)cc1CO2	–	·	·	·	·	·
O=C1OC2(c3ccccc31)c1cc(I)c(O)c(I)c1Oc1c2cc(I)c(O)c1I	4.5µM	·	·	·	·	·
CN(CC1CCN(CCc2cccc(C(F)(F)F)c2)CC1)C(=O)c1ccc(F)cc1	–	·	?	–	-78.9	–
O=C1/C(=C\c2ccc(Cl)c(Cl)c2)CN(C(=O)CCN2CCOCC2)C/C1=C/c1ccc(Cl)c(Cl)c1	3.2µM	·	–	·	–	–
Cc1cccc(OCc2nc(CC(=O)Nc3ccc(C)c(C)c3)cs2)c1	–	·	·	·	·	·
CCc1ccc(NC(=O)Cn2c(=O)n(CCCCC(=O)NCCc3ccccc3)c(=O)c3ccccc32)cc1	–	·	·	·	·	·
CCOC(=O)Cn1nnc(-c2ccc([N+](=O)[O-])cc2)n1	–	–	–	?	?	–
CN1c2cccc3cccc(c23)N(C)C1c1cccs1	–	–	–	–	–	–
COc1cc(NC(=O)/C=C/c2ccccc2)c(C(=O)O)cc1OC	?	–	–	–	–	17µM
SMILES	VDR inh	CBFb RUNX1 block	hERG WT inh	MBNL1-CUG inh	KCNH2 3.1 inh	PLK1 PBD inh
NCCCC[C@H](NC(=O)[C@H](CCCN=C(N)N)NC(=O)[C@H](CO)NC(=O)[C@H](CCCN=C(N)N)NC(=O)[C@@H](N)Cc1ccc(O)cc1)C(=O)N[C@@H](Cc1ccc(O)cc1)C(=O)N[C@@H](CO)C(=O)N[C@@H](CO)C(=O)N[C@@H](Cc1c[nH]c2ccccc12)C(=O)N[C@@H](Cc1ccc(O)cc1)C(=O)O	–	–	·	·	·	·
CCCCOc1ccc(C(=O)N/C(=C\c2ccc(Br)cc2)C(=O)NC2CCCCC2)cc1	–	·	·	·	·	·
N#CC(C#N)=C1C=CC=CN1/C(=C\c1ccccc1)C(=O)c1cccs1	?	–	–	?	–	2.1µM
CC(C)Oc1ccc(CNC(=O)C(C)n2ccc3cc(S(=O)(=O)N4CCCCCC4)ccc32)cc1 (centres undefined)	–	·	·	·	·	·
CCCCCCCCCCCCN1[C@@H](CC(=O)O)c2cc(C(F)(F)F)ccc2S1(=O)=O	?	·	–	·	–	34µM
O=[N+]([O-])c1ccc(N/N=C/c2ccc(O)c(O)c2O)c(S(=O)(=O)N2CCOCC2)c1	?	?	–	?	–	3µM
CCOC(=O)CNC(=O)C1CCCCC1	–	·	·	·	·	·
Brc1ccc2ncnc(Nc3ccc(N4CCOCC4)cc3)c2c1	–	–	–	–	-104	–
NCc1nc2cccnc2n1Cc1ccccc1Cl	–	·	·	·	·	·
CCCOc1ccccc1/C=C(\C#N)C(=O)Nc1cccc(C)n1	?	·	–	–	–	–
CN(C)S(=O)(=O)c1cccc(-c2nnc(SCc3cc(Cl)cc4c3OCOC4)n2N)c1	?	–	–	–	–	9.5µM
Cc1nnc(N(Cc2ccccc2)C(=O)c2cnccn2)s1	–	–	–	–	–	–
COc1ccccc1CCNC(=O)C1CCN(c2nnc(-n3cccc3CNc3ccc(C)cc3)s2)CC1	–	·	·	·	·	·
CN(Cc1c(C(=O)N/N=C/c2ccccc2)nnn1-c1nonc1N)C1CCCCC1	?	·	–	–	–	30µM
O=S(=O)(Nc1ccc(C(F)(F)F)cc1)c1cnc[nH]1	–	–	–	–	–	30µM
Cc1c(CCCC(=O)O)sc(N)c1C(=O)c1cccc(C(F)(F)F)c1	89µM	·	·	·	·	·
C=CCn1c(SCC(=O)Nc2ccc(OC)cc2)nnc1-c1cnccn1	–	·	–	–	–	–
COCc1cc(C)n(CC(=O)Nc2ccccc2OC)c(=O)c1C#N	?	–	–	–	–	26.7µM
CCc1sc(-c2cc3ccccc3oc2=O)nc1-c1ccc(C)cc1	–	·	·	·	·	·
O=C(Nc1cc(C(F)(F)F)ccc1N1CCOCC1)c1ccccc1	–	–	–	–	–	–
OCCN1CCN(C(c2cccs2)c2ccc3cccnc3c2O)CC1 (centres undefined)	·	–	·	–	·	·
NC(=O)Cn1c(=O)n(CCCCCC(=O)NCc2ccccc2Cl)c(=O)c2sccc21	–	·	·	·	·	·
O=C(O)c1nc(NCCc2ccccc2)ncc1Cl	–	·	-112.7	–	-179.7	–
CN1CCC(=O)N([C@H](CSc2ccccc2)c2ccccc2)CC1	–	·	–	–	-124.1	–
Cc1ccc(S(=O)(=O)N(CC(=O)Nc2ccccc2C(=O)O)c2cccc(Cl)c2C)cc1	–	–	–	–	–	29.9µM
